Measurements taken from PubChem BioAssay (NCI).
Compounds without any hit were thinned out: in the full panel of roughly 83,000, 20% have a hit.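 How to read the values: 0–100, growth inhibition (40 = 60% inhibited); 0, no net growth; -100 to 0, cell death (-40 = 40% of starting cells died; -100 = all dead).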 A number with no mark means an inactive call. Calls of active or inactive are those of the source. The calls were made as follows: active = growth percent below 10; inactive = the rest.

Each molecule was assayed on SF-268 CNS (assay: NCI-60 one-dose screen, 48 h (100 = growth as untreated, 0 = no growth, -100 = all killed)). Settings: 10 µM unless noted.

| Structure (SMILES) | growth |
| --- | --- |
| CCCC[C@H](NC(=O)[C@H]1CCCN1C)C(=O)N(C)[C@H](C[C@@H](OC(C)=O)c1nc(C(=O)N[C@@H](Cc2ccccc2)C[C@H](C)C(=O)OCC)cs1)C(C)C | 25.8% |
| COc1ccc2c(c1)c(-c1nc(-c3c[nH]c4ncccc34)cs1)cn2CCCCN1CCCCC1 | -50.9% (active) |
| COC(=O)[C@H](Cc1ccccc1)NC(=O)c1csc([C@@H](C[C@H](C(C)C)N(C)C(=O)[C@@H](NC(=O)[C@H]2CCCN2C)C2CC2)OC(C)=O)n1 | 24.4% |
| C[C@]12CC[C@H]3[C@@H](CC[C@]4(O)C[C@@H](O[C@@H]5O[C@H](CO)[C@@H](O[C@@H]6OC[C@@H](O)[C@H](O)[C@H]6O)[C@H](O)[C@H]5O)CC[C@]34C=O)[C@@]1(O)CC[C@@H]2C1=CC(=O)OC1 | -44.6% (active) |
| c1cc2c(c3c1CCNC3)OCO2 | 102% |
| Fc1ccc2c(c1)c(-c1nc(-c3c[nH]c4ncccc34)cs1)cn2CCCCN1CCCCC1 | -77.5% (active) |
| O=C(Nc1ccncc1F)c1cn(CC2CC2)c2ccccc12 | 105% |
| COP(=S)(N1CC1)N1CC1 | 112% |
| C/C=C(\C)C(=O)O[C@@H]1C(O)[C@H]2OC(COC(=O)CCC(=O)CCCCCC[C@H](CCCCC)O[C@@H]3OC(C)[C@H](OC(C)=O)C(O)[C@H]3O2)[C@H]1OC(=O)/C=C/c1ccccc1 (some centres undefined) | 18.1% |
| CCc1ccccc1[C@@H]1C[C@]2(C)CCO[C@@H]2OO1 | 98.3% |
| CC(=O)O[C@H](C[C@H](C(C)C)N(C)C(=O)[C@@H](NC(=O)[C@H]1CCCCN1C)C(C)(C)C)c1nc(C(=O)N[C@@H](Cc2ccccc2)C[C@H](C)C(=O)O)cs1 | 24.1% |
| COc1ccc(C(=O)c2cc(OC)c(OC)c(OC)c2)cc1OC(C)=O | 41.9% |
| COc1ccc(N(CC(=O)NCCC[Te]c2ccccc2)C(=O)CNC(=O)OC(C)(C)C)cc1 | 24.2% |
| COC(=O)[C@@H](C)C[C@H](Cc1ccccc1)NC(=O)c1csc([C@@H](C[C@H](C(C)C)N(C)C(=O)[C@@H](NC(=O)[C@H]2CCCCN2C)C(C)C)OC(C)=O)n1 | 17.1% |
| CC[C@H](C)[C@@H]1OC(=O)C(C)(C)[C@H](O)[C@H](Cc2ccccc2)OC(=O)[C@H](C(C)C)OC(=O)[C@@H](NC(=O)c2cccc(NC=O)c2O)[C@@H](C)OC1=O | 62.1% |
| NC(=O)CNc1ccc([As]=[As]c2ccc(NCC(N)=O)cc2)cc1 (centres undefined) | 24.6% |
| Fc1ccc2c(c1)c(-c1nc(-c3c[nH]c4ncccc34)cs1)cn2CCN1CCOCC1 | 56.6% |
| O=C([O][Hg][CH2]C1COCC([CH2][Hg][O]C(=O)c2ccccc2)O1)c1ccccc1 (centres undefined) | 104% |
| O=[N+]([O-])CC(c1ccccc1Cl)c1c(-c2ccccc2)[nH]c2ccccc12 (centres undefined) | 50.1% |
| CCn1c2ccccc2c2cc(C(=O)c3cccc4c3CCCN4)ccc21 | 102% |
| COc1ccc(/C(C)=C(\c2ccc(OCCN3CCOCC3)cc2)c2ccc(OC(=O)Cc3ccccc3)cc2)cc1 | 100% |
| Cc1cc(N(CCCl)CCCl)ccc1C=Nc1ccc(-c2csc(Cc3ccccc3)n2)cc1 | 65.6% |
| Cc1ccc2c(C(C[N+](=O)[O-])c3cccs3)c(-c3ccccc3)[nH]c2c1 (centres undefined) | 37.7% |
| O=C(CC1(O)C(=O)N(Cc2ccccc2)c2ccc(Cl)cc21)c1ccc(C(=O)NCC2CCC3(CC2)OOC2(CCCCC2)OO3)cc1 (centres undefined) | -49.6% (active) |
| COC(=O)[C@@H](C)C[C@H](Cc1ccccc1)NC(=O)c1csc([C@@H](C[C@H](C(C)C)N(C)C(=O)[C@@H](NC(=O)C23CC(NC(C)=O)(C2)C3)C2CC2)OC(C)=O)n1 | 55.6% |
| COC(=O)[C@]12CCC(C)(C)C[C@H]1[C@H]1C(=O)C[C@@H]3[C@@]4(C)C[C@@]5(CC(C)(C)[C@@H]4CC[C@@]3(C)[C@]1(C)CC2)OO[C@@](C)(C(F)(F)F)O5 | 93.1% |
| CNC(=O)Oc1ccc(N(C)C)cc1C(C)C | 101% |
| COc1ccc(/C=C\c2cc(OC)c(OC)c(OC)c2)cc1OCC(=O)Nc1nc2ccc(C(F)(F)F)cc2s1 | 43% |
| O=C(CC1(O)C(=O)N(Cc2ccccc2)c2ccc(F)cc21)c1ccc(C(=O)NCC2CCC3(CC2)OOC2(CCCCC2)OO3)cc1 (centres undefined) | -60.3% (active) |
